A selection: hits, their analogues and other compounds. The true share with any hit is near 3.2%.
GSIS activator: GLuc luminescence reporter in INS-1E cells, primary screen for activators of glucose-dependent secretion of insulin. activation, % at 16.6 µM. 0.61% of 370,000 active. INS-1E GLuc reporter insulin secretion, 2-3 h;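 active means lowest replicate activation of at least 40%, so every replicate reaches that level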;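 further: 0% = median of neutral control wells and 100% = median of IBMX positive control wells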
CaV13 ICDI inh: Disruptors of the CACNA1D IQ motif to Ca2+-dependent inactivation inhibitor domain association, primary screening, Förster resonance energy transfer in intact living …; HEK cells, CFP/YFP FRET ICDI-IQ, plate reader, 10 min; percent FRET-ratio fall versus neutral wells; inhibition, % at 12.3 µM; 0.098% of 340,000 active;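 active means mean replicate inhibition of at least 30% and at least 1% of replicates passing that level; inconclusive means only one of the two criteria is met; inactive means neither criterion is met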;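 further: 0% = median of the neutral control wells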
DENV2 CPE: inhibitors of DENV2 cytopathic effect, primary screen, cell-based, plate reader, single concentration | DENV2-infected cells, cytopathic effect rescue | CPE inhibition, % at 9.99 µM | AID 651640, 2012 | 1.7% of 350,000 active; in the data active means CPE inhibition above about 20%, passing the limit was not always enough; inconclusive means no clear call, values can overlap the other calls; tested in BHK-21 cells;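 further: 0% = median of neutral control wells and 100% = median of positive control wells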
Ecoli rRNA inh: reduced GFP signal of wild-type E. coli, primary screen, bacterial rRNA inhibitor project, GFP/RFP fluorescence, OD600, single point. E. coli WT GFP vs humanized-ribosome RFP mutants, 24 h; hits give low values; DMSO median 0, no signal -100. GFP signal change (wild-type ribosome), % (test concentration not listed). 1.6% of 350,000 active. AID 720706, 2013;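 active means significant combined selectivity score with lowered wild-type GFP, culture density cut under 30%, mutant RFP and density less affected; inactive means any of these conditions unmet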
PGC1a acetyl inh: inhibitors of PGC1a acetylation signal, primary screen, cell-based, U2OS, AlphaScreen, inhibitor mode. AlphaScreen anti-acetyl-lysine; with virally co-expressed GCN5 acetyltransferase. inhibition, % at 15.6 µM. 0.17% of 350,000 active;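 active means every replicate shows inhibition of at least 40%; inconclusive means mean inhibition at least 40% but some replicate below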;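 further: 0% = neutral control wells and 100% = positive control wells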
ERAP1 HTS inh: human ERAP1 aminopeptidase inhibitors, primary screen, biochemical, single point, plate reader; Endoplasmic reticulum aminopeptidase 1 (Homo sapiens), Q9NZ08; recombinant ERAP1, Leu-AMC fluorescence, 60 min; inhibition, % at 10.7 µM; 0.15% of 340,000 active; AID 652197, 2013;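 active means mean replicate inhibition of at least 30%, or all replicates individually reaching that 30% level; inactive means mean below 30% and not every replicate reaching it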;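 further: 0% = neutral control wells and 100% = L-leucinethiol positive control wells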
Target sequence (Q9NZ08 whole entry, looked up): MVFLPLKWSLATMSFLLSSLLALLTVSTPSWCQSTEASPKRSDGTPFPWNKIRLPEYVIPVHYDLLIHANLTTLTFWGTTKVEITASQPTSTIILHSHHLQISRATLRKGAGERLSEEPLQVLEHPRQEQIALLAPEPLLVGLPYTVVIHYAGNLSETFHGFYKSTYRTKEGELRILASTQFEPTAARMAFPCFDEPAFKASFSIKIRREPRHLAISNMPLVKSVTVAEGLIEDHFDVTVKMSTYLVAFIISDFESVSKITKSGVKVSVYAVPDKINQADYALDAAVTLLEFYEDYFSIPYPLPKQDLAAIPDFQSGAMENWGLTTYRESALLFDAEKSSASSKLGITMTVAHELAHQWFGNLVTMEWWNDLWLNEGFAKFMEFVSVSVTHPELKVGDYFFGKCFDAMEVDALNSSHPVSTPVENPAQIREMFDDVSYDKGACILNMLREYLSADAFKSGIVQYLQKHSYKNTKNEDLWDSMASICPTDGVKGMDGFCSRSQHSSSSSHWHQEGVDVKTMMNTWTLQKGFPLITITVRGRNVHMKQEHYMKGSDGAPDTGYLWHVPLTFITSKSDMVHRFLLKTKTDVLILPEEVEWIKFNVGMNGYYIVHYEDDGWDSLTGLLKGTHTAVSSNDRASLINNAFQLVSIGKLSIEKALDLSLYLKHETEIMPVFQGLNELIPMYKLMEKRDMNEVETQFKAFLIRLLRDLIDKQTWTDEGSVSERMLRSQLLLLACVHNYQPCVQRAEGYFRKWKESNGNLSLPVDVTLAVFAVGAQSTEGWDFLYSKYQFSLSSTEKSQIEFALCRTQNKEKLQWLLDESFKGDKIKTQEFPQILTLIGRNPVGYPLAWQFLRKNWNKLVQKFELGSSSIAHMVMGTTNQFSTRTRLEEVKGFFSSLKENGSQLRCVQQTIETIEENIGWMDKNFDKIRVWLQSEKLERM
Active calls of the source: *; ? = inconclusive; . = not tested or not shown; ! = a repeat was not active.

SMILES	GSIS activator	CaV13 ICDI inh	DENV2 CPE	Ecoli rRNA inh	PGC1a acetyl inh	ERAP1 HTS inh
CO[C@@H](CN(C)S(=O)(=O)c1cn(C)cn1)[C@@H](C)CN(C(=O)Nc1ccc(F)cc1)[C@@H](C)CO	5	.	23*	-2	10	-2
C[C@H](CO)N1C[C@H](C)[C@@H](CN(C)Cc2ccc(-c3ccccc3)cc2)Oc2ccc(NS(=O)(=O)c3cn(C)cn3)cc2CC1=O	19	.	.	6	.	.
O=C(O)C1CCCCC1C(=O)Nc1ccc(OCc2ccccc2)cc1 (stereo not given)	-1	-9	?	-24*	6	2
COc1cccc(/C=N/Nc2snc(SC)c2C#N)c1	9	-6	.	.	-4	.
C[C@H](CO)N1C[C@H](C)[C@@H](CN(C)C)Oc2ccc(NC(=O)Nc3ccc(C(F)(F)F)cc3)cc2C1=O	-6	.	-3	-1	-3	1
O=C(NCCN1CCC(n2c(=O)[nH]c3ccccc32)CC1)c1ccc(OC(F)(F)F)cc1	-38	-4	3	-23	.	-6
C[C@@H]1CN([C@H](C)CO)C(=O)Cc2cc(NC(=O)CCN3CCOCC3)ccc2O[C@@H]1CN(C)S(=O)(=O)c1cn(C)cn1	-2	.	22*	-1	5	0
COc1ccc(C2c3ccc4ccccc4c3Oc3ncn(CCCO)c(=N)c32)cc1OC (stereo not given)	21	-6	11	-20*	.	4
O=C(Cn1ccc([N+](=O)[O-])n1)N1CCCCCC1	8	115*	2	7	0	-5
Cc1cc2c(sc3ccccc32)c(C)n1	17	-1	-2	-24*	-15	3
CC(C)Oc1ccc(C(=O)NC(=S)Nc2ccc(Cl)c(C(=O)O)c2)cc1	-12	-2	1	-21*	-6	.
CO[C@@H]1CN(C)C(=O)c2cc(NC(=O)C3CCCCC3)ccc2OC[C@@H](C)N(C)C[C@H]1C	5	.	-1	0	.	0
COc1ccc(Nc2ccnc3ccccc23)cc1	.	0	.	.	51*	.
CCOC(=O)Cc1c(Cl)c2ccccc2[nH]c1=O	8	-4	6	5	1	-3
C[C@@H]1CN([C@@H](C)CO)C(=O)c2cc(NC(=O)CCCCCC(=O)Nc3ccccc3N)ccc2O[C@@H]1CN(C)C(=O)Nc1ccc2c(c1)OCO2	2	.	30*	2	-6	-2
CCCC(=O)NNc1c2ccccc2nc2ccccc12	-27	-4	.	.	-10	.
C[C@@H]1CN([C@H](C)CO)C(=O)c2cc(NC(=O)CCC(F)(F)F)ccc2O[C@@H](C)CCCCO[C@@H]1CN(C)C(=O)c1ccccc1	0	.	-1	2	8	-2
Cc1cccc(S(=O)(=O)N[C@@H]2CC[C@H](CCNC(=O)CCN3CCCCC3)O[C@H]2CO)c1	11	.	-5	-1	2	-1
NS(=O)(=O)c1cccc(NC(=O)CSc2nc3ccc(Cl)cc3[nH]2)c1	14	15	4	-37*	-2	-7
CC(=O)N1CC(=O)N2[C@@H](CO)[C@H](c3ccc(-c4ccccc4)cc3)[C@@H]2C1	10	.	.	5	.	.
O=S(=O)(c1cccc(C(F)(F)F)c1)N1CCN(CC(O)COCc2ccccc2)CC1 (stereo not given)	-42	-3	63*	-23	-4	-5
COCC(=O)N(C)C[C@H]1Oc2ncc(C#CC(C)(C)O)cc2C(=O)N([C@@H](C)CO)C[C@H]1C	3	.	.	-2	4	.
C(=N\Nc1nc(Nc2ccccc2)nc(N2CCCCC2)n1)/c1ccco1	3	2	0	-38*	.	-3
C[C@@H]1CN([C@H](C)CO)C(=O)CCCn2cc(nn2)CO[C@H]1CN(C)C(=O)Nc1ccccc1C(F)(F)F	-1	-7	48*!	-2	14	4
CCOc1ccc2nc(NC(=O)C3(C)CC3(Br)Br)sc2c1 (stereo not given)	-4	-4	-16	-42*	-14	5
SMILES	GSIS activator	CaV13 ICDI inh	DENV2 CPE	Ecoli rRNA inh	PGC1a acetyl inh	ERAP1 HTS inh
Cc1cc(C[n+]2cc(Br)ccc2N)c2ncccc2c1	37	-1	35*	17	-13	0
O=C(NC[C@H]1N[C@H](CO)[C@H]1c1ccccc1)c1ccccc1F	-2	.	23*	-3	4	-1
O=C1N[C@H](c2ccccc2)COCc2cn(nn2)CC[C@H](Cc2ccc(C(F)(F)F)cc2)C(=O)N[C@H](c2ccccc2)COCc2cn(nn2)CC[C@@H]1Cc1ccc(C(F)(F)F)cc1	2	.	.	-7	.	.
O=[N+]([O-])c1ccc(N/N=C/c2cccc(O)c2)cc1	-23	-31	-2	-53	.	-1
Cc1noc(C)c1S(=O)(=O)N(C)C[C@@H]1OCCCC[C@@H](C)Oc2ccc(NS(=O)(=O)c3cn(C)cn3)cc2C(=O)N([C@H](C)CO)C[C@@H]1C	2	.	-3	2	-2	-1
C/C=C(\C)C(=O)Nc1cccc(C2=NOC3(C2)C[C@@H](C(N)=O)N(C(=O)c2ccccc2C(=O)c2ccccc2)C3)c1 (stereo not given in full)	.	-10	23*	-9	.	1
CCCNC(=O)C[C@H]1CC[C@H]2[C@@H](COc3ccc(NC(=O)NCCC)cc3C(=O)N2C)O1	11	.	-4	4	3	.
COc1ccc(CCN2C(=O)c3ccccc3C2c2nnnn2Cc2ccccc2)cc1OC (stereo not given)	8	-8	3	-21*	.	.
COc1cccc(-c2ccc3c(c2)[C@@H]2[C@@H](CCN2C(=O)C2CCCC2)[C@H](CO)N3)c1	8	.	6	-35	-1	0
O=C(CCN1CCCCC1)NCC[C@H]1CC[C@H](NC(=O)C2CCOCC2)[C@@H](CO)O1	0	.	4	2	-5	3
CO[C@@H]1CN(C)C(=O)c2cc(NC(=O)c3ccc4c(c3)OCO4)ccc2OC[C@@H](C)N(CCC(F)(F)F)C[C@@H]1C	-13	.	36*	-8	-1	-3
CCC(=O)NC[C@H]1[C@H](c2ccc(-c3cccc(F)c3)cc2)[C@H](CO)N1C(=O)CC	1	.	29*	-5	3	0
O=C(Nc1ccc2c(c1)[C@H]1C[C@@H](CC(=O)N3CCCCC3)O[C@@H](CO)[C@H]1O2)C1CCC1	1	.	26*	0	-6	2
